Bioassay records: PubChem BioAssay, National Center for Advancing Translational Sciences (NCATS)
Many of the other results were omitted from the sample, so hits are more common in it than they were.
Pf Dd2 growth – blocks in vitro growth of P. falciparum Dd2; AID 1347417; Potency, µM (series often up to 28.9 µM), inactives show at the top dose activity, negative = inhibition, most hits filed as inhibitors; P. falciparum Dd2 growth, SYBR Green, 72 h; 120,000 tested, 4.3% active; active = well fitted inhibition curve with a large enough effect;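 also: plate controls were DMSO vehicle for no effect and reference drug for full effect; nearly all actives have a fitted effect of over 65% in size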
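Infected erythrocytes (Dd2, 0.3% parasitemia, 2.5% hematocrit final) are added to compound in RPMI-1640/Albumax II medium, grown 72 h at 37C in low oxygen, then lysed with saponin/Triton-X containing SYBR Green and read by fluorescence.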
Active calls of the source: *; i = inactive; [ ] = dose if it differs, or a comment. Potency is read from the fitted curve at half-maximal effect.

SMILES	Pf Dd2 growth
O=C(O)[C@@H]1CN(S(=O)(=O)N2CCOCC2)C[C@H]1c1cccnc1	-10.1%
CCC(C)NC(=O)CSc1nc2n[nH]c(C)c2c(=N)n1-c1ccc(C)c(Cl)c1 (stereo not drawn)	-5.9%
O=C(Cc1c(F)cccc1Cl)N1C[C@@H](CO)[C@H](c2ccncc2)C1	1.8%
O=c1c2c(CO)c(-c3ccc(F)cc3)nn2ccn1Cc1ccc(Br)cc1	8.91µM*
O=C(Cn1ccn2nc(-c3ccc(F)cc3)c(CO)c2c1=O)N1CCN(c2ccccc2F)CC1	i
CCCN1CCC2(CCN(C(=O)c3ccc(C)cc3)CC2)Oc2ccccc21	-2.2%
CCOc1ccccc1C1NC(=O)N(CC(=O)NCc2ccc(OC)cc2)C2=C1C(=O)OC2 (stereo not drawn)	i
CN(C)C(=O)c1cccnc1OC1CCN(C(=O)c2ccc(F)c(F)c2)C1 (stereo not drawn)	0.9%
COc1ccccc1C(=O)N1CC2(C1)C(=O)Nc1ccccc12	-2.1%
Cc1ccc(CNC(=O)N2CCC(Cn3c(C)cnc3C3CCOCC3)CC2)cc1	-23.6%
O=C(Nc1ccncc1)c1ccnc(-c2nnc3ccc(N4CCOCC4)nn23)c1	i
CCCn1cc(C(=O)NC(C)c2cnn(-c3cccc(F)c3)c2C)c(C)n1 (stereo not drawn)	-4.7%
O=C1NCCCCCCN(S(=O)(=O)c2cccnc2)[C@H]2C[C@H](c3nc(-c4cccnc4)no3)C[C@@H]12	2.82µM*
COCC(=O)N[C@H]1CO[C@H]2[C@@H]1OC[C@@H]2Nc1nccc(-c2cccc(C#N)c2)n1	11.2µM*
COc1ccccc1NC(=O)N1CCCC(Cn2c(C3CC3)nc3cccnc32)C1 (stereo not drawn)	-13.5%
CCn1c(=N)n(CC(O)COc2ccccc2)c2ccccc21 (stereo not drawn)	7.08µM*
Cc1ccccc1CCC1CCCN(C(=O)c2ccccc2-c2nn[nH]n2)C1 (stereo not drawn)	-13.9%
NC(=O)C1(C(=O)N2CCC(n3nccc3NC(=O)c3ccccc3)CC2)CC1	-0.9%
COc1ccc(-c2cc(N3CCC(NC(=O)c4ccc(C)c(C)c4)C3)n[nH]2)cc1 (stereo not drawn)	-4.2%
Cc1nn(-c2ccc(C(F)(F)F)cc2)c(C)c1[C@@H]1C=C[C@@H](NC(=O)CCC(=O)O)C1	i
O=C(Nc1ccc(-c2nnc3n2CCCC3)cc1)c1ccc2ccccc2n1	1µM*
CN(C)C(=O)C1CN(C(=O)Nc2cc(F)c(F)c(F)c2)CC12CCOCC2 (stereo not drawn)	6.3%
O=C1NCCCCCCN(C(=O)CC2CCCC2)[C@@H]2CCCC[C@H]12	-13.4%
CC(C)Oc1cccc(-c2nnc(CCC(=O)NCC3CCCCC3)c(=O)[nH]2)c1	-6.3%
COc1ccc(C(=O)Nc2nc3c(s2)CCCC3)cc1Cl	-24.6%
SMILES	Pf Dd2 growth
C[S+](=O)([O-])N1CC2(CCN(C(=O)CCC(=O)O)C2)Cc2ccccc21 (stereo not drawn)	-5.5%
CCc1ccc(S(=O)(=O)N2[C@@H]3CC[C@H]2CC(NC(=O)c2ccc(F)cc2)C3)cc1 (stereo partly drawn)	i
CC(=O)Nc1ccc(CN2CCc3nc(C4CC4)nc(-c4ccc(O)cc4)c3CC2)cc1	i
CCOc1ccccc1NC(=O)Cn1ccn2nc(-c3ccc(F)cc3)c(CO)c2c1=O	i
COc1ccc(C2(C(=O)N3CCCC(c4nc(-c5ccccc5)no4)CCNC(=O)CC3)CC2)cc1 (stereo not drawn)	7.94µM*
COc1ccc(-c2nc(C3CC3)nc3c2CN(S(=O)(=O)c2cccc(OC)c2)CC3)cc1	-27.7%
CCc1ccc(S(=O)(=O)c2cn(C)c3cc(N4CCOCC4)c(F)cc3c2=O)cc1	-18.7%
Cc1noc(C)c1[S+](=O)([O-])N1CC2ON=C(C(=O)O)C2C1 (stereo not drawn)	3.3%[44.1 µM]
CNC(=O)C(C)N(C)C(=O)c1coc(CN2CCN(c3ccccc3F)CC2)n1 (stereo not drawn)	19.5%
COc1cccc(C(=O)N2CCC(N3C[C@H](O)C[C@H]3C(=O)N3CCN(c4ncccn4)CC3)CC2)c1	-4.1%
Cc1cc(C(=O)N(CCC(=O)NCCC(C)C)CCC(C)C)c(C)o1	11.2µM*
COc1ccc(C(=O)N2CCN(c3cc(C(F)(F)F)ncn3)CC2)cc1OC	0.6%
O=C(Nc1ccc(Cl)cc1)N1CCC(c2nnc3n2C(C(=O)N2CCOCC2)CC3)CC1 (stereo not drawn)	87.6%
CCOCc1nc(C2CCCN2S(=O)(=O)c2cccs2)no1 (stereo not drawn)	-0.5%
O=C(Nc1ccc(O)c(-c2nc3ccccc3o2)c1)c1ccc(Br)cc1	2.82µM*
COc1ccc(CN2C(=O)CO[C@H]3CN(c4nccc(C)n4)C[C@H]32)cc1	-20.9%[44.1 µM]
O=C(C1CCC1)N1CCN(Cc2ccccc2)CC(O)C1 (stereo not drawn)	-4.7%
COCCOCC(=O)N1CCC2(CC1)c1[nH]c3ccccc3c1CCN2C	-22.4%
CC(C)NC(=O)N1CCC2(CCCCO2)CC1	-3.1%
O=C(NC1CC1)c1cc(C2CC2)nc2onc(C3CCNCC3)c12	6.4%
COc1ccc(C(=O)N2CCOC3(CCN(C(=O)C4CCN(C)CC4)CC3)C2)cc1	4.6%
CC1=C[C@@H](CNCCN(C)C)[C@H](C(C)C)C[C@H]1Cc1nnc(-c2ccc(C)cc2)o1	2.24µM*
Cn1c(CO[C@H]2CN(C(=O)Nc3ccccc3)C[C@H]2F)nc2ccccc21	-9.9%[44.1 µM]
Cc1ccc(Nc2c(-c3ccc(C)s3)nc3ncccn23)cc1	-19.1%
Cn1cc(CN2CCN(c3cnccn3)CC2)c(-c2ccc(C3CCCCC3)cc2)n1	10µM*
SMILES	Pf Dd2 growth
COc1ccc(-c2nc(C)nc3c2CN(C(=O)c2ccccn2)CC3)cc1	2.6%
CCc1nnc2n1N(C(C)=O)C(c1ccc(C(C)(C)C)cc1)=C(C(C)=O)S2	3.16µM*
CC1(C)[C@H](Cc2cc(COc3ccccc3)on2)C[C@@H]1NC1CCOCC1	10µM*
COc1ccc(-c2csc3ncnc(Nc4cccc(F)c4)c23)cc1	46.7%
COc1cccc(NC(=O)C2CCCN(Cc3cccnc3)CCC(=O)NCC2)c1 (stereo not drawn)	-19.8%
COc1cccc(CNC(=O)c2cc(-c3cccc(OC)c3)n[nH]2)c1	10.1%
Cc1ccc(CNC(=O)c2cc3c(N(C)Cc4ccccc4)nc(C)cn3n2)cc1	i
COCc1noc(-c2ccc(NC[C@H]3CCc4ccccc4O3)nc2)n1	-28.4%
COc1ccc2nc(C[C@@H]3C[C@@H](C(C)C)[C@H](CNC4CCCCC4)C=C3C)[nH]c2c1	2.82µM*
O=C1CCSC2(C(=O)N(Cc3ccc(F)cc3)c3ccccc32)N1c1ccccc1 (stereo not drawn)	-26.7%
Cc1ccc(-n2nc(C(=O)N3CCN(c4cc(C)ccc4C)CC3)c3c4ccccc4n(C)c3c2=O)cc1	31.0%
